Screening data (PubChem BioAssay)
Most compounds without a hit are left out; they make up all but 6.9% or so of the library.
NS3h inh CB – hepatitis C NS3 helicase inhibition, primary screen; NS3h Cy5-dT15 DNA binding, fluorescence polarization; inhibition, % at 100 µM; 16,000 compounds, 1.6% hits; AID 687043;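 active = inhibition above the average over every tested compound plus 3 SD, cut at about 40% in these data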
Cy5 interf NS3h – enhances or quenches Cy5 fluorescence in NS3h assay; Cy5-dT15 DNA with NS3h, fluorescence interference; actives lie on both sides; signal over control mean, under 1 quenches; fluorescence interference ratio at 100 µM; 16,000 compounds, 6% hits; AID 720488;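 active = compound fluorescence over control fluorescence at most 0.8, a quencher, or at least a set upper limit, an enhancer; inactive = ratio between 0.8 and the set upper limit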
Numbers without * were called inactive.

SMILES	NS3h inh CB	Cy5 interf NS3h
Cc1ccc(N(Cc2ccc(C(=O)NCCSc3ccc(Cl)cc3)cc2)S(C)(=O)=O)cc1C	0	0.93
O=C(Nc1cccc(Cl)c1)Nc1nnc(Cc2ccc(Cl)cc2Cl)s1	-2	1.1
Cc1ccc(-c2cc(C(F)(F)F)n3ncc(C(=O)N(C)Cc4ccccc4)c3n2)cc1	9	0.61*
Cc1ccc(-c2ccc(/C=C3\C(=O)NN(c4ccccc4)C3=O)o2)c([N+](=O)[O-])c1	25	0.92
COC(=O)C1=C(C)N=c2s/c(=C/c3ccco3)c(=O)n2C1c1ccccc1Cl (stereo not given)	-2	1.1
CC1=NN(c2ccc(S(N)(=O)=O)cc2)C(=O)/C1=C\c1cccc(Br)c1	42*	0.81
COC(=O)c1cc(C(=O)NCc2ccc(OC)cc2)cc([N+](=O)[O-])c1	10	0.96
Cc1nc(Nc2nc(O)cc(=O)[nH]2)nc2c(C)cccc12	-4	0.64*
Cc1cc(C=C2C(=O)N(C)C(=O)N(C)C2=O)c(C)n1C	-10	1.1
COc1ccc(S(=O)(=O)N2CCN(Cc3cccc(OC)c3)CC2)cc1	12	0.94
COc1ccc2c(C)c(C)c(=O)oc2c1C	8	1.2
COc1ccc(OC)c(/C=C/C(=O)c2ccc(Br)cc2)c1	-2	1
COc1ccc(NC(=O)CN(c2ccccc2Cl)S(C)(=O)=O)cc1OC	-3	1.1
Cc1ccc(N2C(=O)NC(=O)/C(=C\c3ccc(O)c(Br)c3)C2=O)cc1	19	1.1
O=C1CCCC2=C1C(c1ccc3c(c1)OCO3)Nc1ccc3ccccc3c12 (stereo not given)	21	0.72*
O=C(NC(=S)Nc1ccc(Cl)c(-c2nc3cc(Cl)ccc3o2)c1)c1ccco1	0	1.1
CCOC(=O)C1=C(c2ccccc2)N=C2SCC(=O)N2C1c1ccccc1OC (stereo not given)	12	0.92
CCOC(=O)C(Cc1cccc([N+](=O)[O-])c1)SC#N (stereo not given)	13	1
O=C(NC(NC(=S)Nc1ccccc1[N+](=O)[O-])C(Cl)(Cl)Cl)c1ccco1 (stereo not given)	12	0.7*
O=C1CSC2(N1)C1CC3CC(C1)CC2C3 (stereo not given)	-1	1.2*
O=C(O)C(C(=O)O)C1c2ccccc2Oc2ccccc21	12	1
N/C(Cc1ccc(Cl)cc1)=N/OC(=O)c1ccc([N+](=O)[O-])cc1	-8	0.79*
O=C(O)/C=C\C(=O)Nc1ccc(Cl)c(C(F)(F)F)c1	-19	1.1
O=C1c2c(Cl)c(Cl)c(Cl)c(Cl)c2C(=O)N1c1ncccn1	3	0.65*
COc1ccc(CNC(=O)C(=O)Nc2ccccc2C)cc1	4	1.1
SMILES	NS3h inh CB	Cy5 interf NS3h
COC(=O)c1ccc(-n2c(C)cc(C=C3C(=O)N(C)C(=O)N(C)C3=O)c2C)cc1	16	0.8*
COC(=O)c1ccc(C(=O)OC)c(NC(=O)CC(c2ccccc2)c2ccccc2)c1	14	0.75*
CCCCOC(C)n1cc(Cl)c(=O)[nH]c1=O (stereo not given)	-4	1
C#Cc1cccc(N2C(=O)c3ccc(C(=O)O)cc3C2=O)c1	12	0.98
CC(C(=O)NCc1ccco1)N1C(=O)c2ccccc2C1=O (stereo not given)	4	1.1
CCOc1ccc(NC(=O)/C(=C/c2ccccc2)c2ccccc2)cc1	15	0.67*
CCOc1ccc(S(=O)(=O)N(CC(=O)Nc2ccc(C)cc2)c2ccc(C)cc2)cc1	-5	0.97
COc1ccc2oc(C)c(C(C)=O)c2c1	16	0.74*
CC(=O)N(C1=C(N2CCCC2)C(=O)c2ccccc2C1=O)C1CCCCC1	-10	0.91
O=C(Nc1nccs1)c1cccc(N2C(=O)c3ccccc3C2=O)c1	-41	1.2*
CCOc1ccccc1NC(=O)c1c(NC(=O)C(C)(C)C)sc2c1CCCCC2	0	1.1
COc1ccc(CCN2C(=O)/C(=C/c3c(NCCCn4ccnc4)nc4c(C)cccn4c3=O)SC2=S)cc1OC	7	0.89
C/C(=N/NC(=O)/C(=C\c1ccc2c(c1)OCO2)NC(=O)c1ccccc1)c1cccc([N+](=O)[O-])c1	-2	1.1
COc1cc(/C=C2/SC(=S)N(c3ccccc3)C2=O)ccc1OC(=O)c1cccs1	12	1
O=C(Sc1nc2ccccc2[nH]1)c1ccccc1	17	1.1
CC(=O)Nc1sc2c(c1C(=O)Nc1ccccc1C)CCC2	-4	0.93
O=C(c1cccc(N2C(=O)C3C4C=CC(C4)C3C2=O)c1)c1cccc(N2C(=O)C3C4C=CC(C4)C3C2=O)c1 (stereo not given)	43*	1.1
Cc1ccc(S(=O)(=O)Nc2ccc(S(=O)(=O)NC(=O)C3CCCCC3)cc2)cc1	12	0.72*
O=C1N=c2ccccc2=C1c1sc(=S)n(-c2ccc(C(=O)O)cc2)c1O	2	1.2*
O=C(/C=C/c1ccccc1F)c1c(-c2ccccc2)c2cc(Br)ccc2[nH]c1=O	-4	0.96
CC(=O)Oc1ccc(C(=O)Nc2cccc(C(=O)NCC(C)C)c2)cc1	7	0.97
Cc1ccc[n+](CC(=O)c2ccc(-c3ccccc3)cc2)c1	2	0.96
CCOC(=O)C1=C(C)N=c2s/c(=C\c3ccc(N(CC)CC)o3)c(=O)n2C1c1ccc(OC)c(OC)c1 (stereo not given)	12	0.99
CSc1nc(-c2ccccc2)nc2[nH]ccc(=O)c12	10	0.69*
COc1ccccc1N1C(=O)NC(=O)/C(=C\c2ccc(Br)cc2)C1=O	19	0.92
SMILES	NS3h inh CB	Cy5 interf NS3h
CCC(C(=O)Nc1cccc(Br)c1)c1ccccc1 (stereo not given)	13	1
CC(Nc1cc(N2CCN(C)CC2)ccc1[N+](=O)[O-])c1ccc(Br)cc1 (stereo not given)	19	0.9
COc1ccc(C(=O)NCCCNc2ccc([N+](=O)[O-])cc2Cl)cc1OC	16	0.98
Cc1ccsc1/C=C1\SC(=S)N(C(C)C)C1=O	5	0.99
CSc1ccc(S(=O)(=O)N(CC(=O)Nc2ccc(C(C)=O)cc2)c2ccc(C)cc2)cc1	17	0.73*
Cn1ccnc1SCC(=O)c1ccc(Br)cc1	12	0.77*
O=C1NC(=S)N/C1=C\c1ccccc1	16	1.2*
O=C(NCCN1CCN(Cc2ccccc2)CC1)C(=O)Nc1ccc(Cl)cc1	1	1
O=c1oc(-c2ccccc2)nc2sc3c(c12)CCCC3	15	0.69*
CCOC(=O)c1c(-c2ccccc2)oc2ccc(OC(=O)c3ccc(OC)c(OC)c3)cc12	15	0.91
CC(=O)Nc1ccc(Oc2ccccc2)cc1	10	0.83
COc1ccc(N(CC(=O)Nc2ccccc2Br)S(C)(=O)=O)cc1	18	1.3*
Cc1cc(=O)n2[nH]c(-c3cccs3)cc2n1	1	1.1
O=C1NC(=S)N/C1=C\c1ccccc1OCc1ccc([N+](=O)[O-])cc1	-5	0.67*
O=C1c2cccc3cccc(c23)C(=O)N1/N=C\c1cccc([N+](=O)[O-])c1	-8	0.74*
CCOC(=O)c1c(NC(=O)Cn2cnc([N+](=O)[O-])n2)sc2c1CCC2	9	0.57*
CCNC(=O)C(=O)Nc1ccc(Cl)cc1	-8	0.98
O=C(O)COc1ccc(N2C(=O)c3c(Cl)c(Cl)c(Cl)c(Cl)c3C2=O)cc1	10	0.95
CCCCNC(=O)C(=O)NCCCOC	-1	1
O=C(NCc1ccc(F)cc1)c1ccccc1I	10	1
